FLuc modulator: qHTS profiling assay for firefly luciferase inhibitor/activator using purifed enzyme and Km concentrations of substrates (counterscreen for miR-21 project); 360,000 compounds, 6.9% hits; purified FLuc, Km substrates, luminescence inhibition; Potency, µM (titrated, usually from 57.5 µM), for inactives: at the highest dose activity change, negative = inhibition, most hits filed as inhibitors; Luciferin 4-monooxygenase (Photinus pyralis), P08659;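 further: plate controls were vehicle for no effect and reference inhibitor for full effect; nearly all actives have a fitted effect of over 55% in size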
Target sequence (P08659 whole entry, looked up): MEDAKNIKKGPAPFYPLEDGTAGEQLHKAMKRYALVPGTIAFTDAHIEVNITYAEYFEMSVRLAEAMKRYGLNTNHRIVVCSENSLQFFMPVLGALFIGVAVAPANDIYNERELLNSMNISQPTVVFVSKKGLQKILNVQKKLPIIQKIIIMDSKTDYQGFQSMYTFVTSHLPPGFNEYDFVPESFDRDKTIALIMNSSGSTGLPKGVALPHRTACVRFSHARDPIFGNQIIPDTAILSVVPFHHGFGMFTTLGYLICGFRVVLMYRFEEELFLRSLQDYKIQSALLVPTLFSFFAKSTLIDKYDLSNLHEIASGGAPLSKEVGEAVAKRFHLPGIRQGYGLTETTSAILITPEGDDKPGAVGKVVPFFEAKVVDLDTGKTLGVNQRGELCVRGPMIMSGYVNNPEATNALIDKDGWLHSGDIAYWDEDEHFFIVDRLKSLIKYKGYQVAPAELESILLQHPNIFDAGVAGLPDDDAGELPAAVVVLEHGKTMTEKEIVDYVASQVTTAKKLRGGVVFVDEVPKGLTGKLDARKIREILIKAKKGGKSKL
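Purified P. pyralis luciferase (10nM final) with 10uM D-luciferin and 10uM ATP (Km levels) in 50mM Tris acetate pH 7.5, 10mM Mg acetate, 0.01% Tween-20, 0.05% BSA; qHTS 6-point titration, ~60 µM downward; luminescence read.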
Luc counter: Counterscreen for Luciferase (Kinase-Glo TM) Inhibition. Luciferin 4-monooxygenase (Photuris pensylvanica), Q27757. Kinase-Glo luciferase, ATP luminescence, 8 min. Potency, µM (highest dose often 38.3 µM), without a hit: at the highest dose activity change, negative = inhibition, usual class: inhibitors. 200,000 compounds, 0.28% hits. AID 1379, 2008; further: on the % scale 0 is the no-effect control and ±100 the full control effect; nearly all actives have a fitted effect of over 60% in size
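Light output from Kinase-Glo luciferase with luciferin and 10 uM ATP in 50 mM imidazole pH 7.2, KCl, MgCl2, Tween 20, BSA; compound pin-delivered, 8-min ambient incubation, then luminescence read.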
SMN2 splice up: qHTS Assay for Enhancers of SMN2 Splice Variant Expression; HEK293 SMN2-luciferase splicing reporter, luminescence, 30-36 h; Potency, µM (top dose mostly 46.1 µM), without a hit: at the top dose activity change, positive = activation, actives largely listed as activators; AID 1458, 2008; 210,000 compounds, 2.8% hits; further: % of control where 0% means no effect; nearly all actives have a fitted effect of over 55% in size
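HEK293 cells carry an SMN2 […]–luciferase reporter in which exon 7 inclusion puts luciferase in frame. Cells were plated 10-12 h before compound addition, then incubated 30-36 h at 37C. ONE-Glo luminescence was read; sodium butyrate at 4.5 mM final served as control.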
NPC1 prom act: qHTS Assay for NPC1 Promoter Activators; Huh7 NPC1 promoter luciferase reporter, 24 h; Potency, µM (series often up to 9.22 µM), inactives show at the highest dose activation, actives largely listed as activators; 320,000 compounds, 2.4% hits; further: % of control where 0% means no effect; nearly all actives have a fitted effect of over 60% in size
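Stably transfected Huh7 (NPC1 promoter→luciferase), 1500 cells/well in Opti-MEM + 10% FBS, 2 h settle, then compound 24 h at 37 °C. Luminescence after 10 min with Amplite reagent.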
Rab9 promoter act: qHTS Assay for Rab9 Promoter Activators. Huh7 Rab9 promoter-luciferase reporter, luminescence, 24 h. Potency, µM (doses to about 9.22 µM), for the others: top-dose activation, negative = inhibition, usual class: activators. 320,000 compounds, 2.8% hits. AID 485297, 2010; further: % of control where 0% means no effect; nearly all actives have a fitted effect of over 60% in size
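Huh7 cells stably carrying a Rab9 promoter-luciferase reporter, 1500 cells per well in OP-MEM I with 10% FBS, treated with compound 24 hours at 37C. Luciferase activity read by luminescence after 10 minutes with Amplite reagent.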
ELG1 genotox: qHTS screen for small molecules that induce genotoxicity in human embryonic kidney (HEK293T) cells expressing luciferase-tagged ELG1. 330,000 compounds, 1.3% hits. Potency, µM (highest dose often 46 µM), for inactives: top-dose activity change, positive = activation, usual class: activators. HEK293T ELG1-luciferase reporter, luminescence, 16 h; further: % of control where 0% means no effect; nearly all actives have a fitted effect of over 60% in size
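Genotoxic stress is detected as increased luminescence from luciferase-tagged ELG1 in HEK293T cells, measured with ONE-Glo after a 16 hr treatment at 37 °C.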
* marks the source's active call; other numbers are inactive results; ? = inconclusive; nt = no result shown; [ ] = dose if it differs, or a comment. Rows were chosen to be rich in hits. Some 7.3% of all compounds tested hit in one or more screens of this group. The call rests on the fitted dose curve; in most records, active means well fitted curve in the direction sought with a large enough effect; inconclusive means small, poorly fitted or top-dose-only effect, or another doubt; inactive means no such curve, though single readings can be large; an effect the other way counts as inactive or inconclusive. Potency means the concentration at half of the fitted maximal effect.

SMILES | FLuc modulator | Luc counter | SMN2 splice up | NPC1 prom act | Rab9 promoter act | ELG1 genotox
CC1CCN(C(=O)CSc2ccc(-c3ccccc3)nn2)CC1 | -14% | 6% | -24% | 0% | -2% | -8%
Cn1c2ccccc2c2ncn(CCC3=CCCCC3)c(=O)c21 | 17µM* | nt | nt | 28% | 4.5µM* | ?
O=C(Nc1cccc(-c2cn3ccccc3n2)c1)c1ccccc1 | 4.8µM* | 0% | ? | 24% | ? | -2%
O=C(Nc1ccccc1)c1ccccc1NC(=O)C1CCCCC1 | 0% | -3% | 2% | -3% | 1% | 1%
COc1ccc2nc(N3C(=O)CC(Cc4ccc(C)cc4)C3=O)sc2c1 (centres undefined) | ? | 3% | -7% | 0% | -2% | -1%
CCc1ccc(-c2cc3c(N4CCN(c5ccccc5)CC4)nccn3n2)cc1 | 19µM* | nt | 14µM* | nt | nt | nt
Cc1cc(-c2ccccc2)c2c(n1)sc1c(O)cc(=O)[nH]c12 | -1% | nt | nt | -1% | 6% | 0%
Cn1c(-c2ccc(N)cc2)nc2ccccc21 | 19µM* | nt | nt | ? | 4µM* | ?
COc1ccccc1C(=O)Nc1c(-c2ccccc2)nc2ccccn12 | 0% | nt | nt | 0% | -5%[1.84 µM] | -8%
Nc1ccccc1[N+](=O)[O-] | nt | nt | -11% | nt | nt | nt
COc1ccc(/C=C2\SC(=O)N(CCc3nnc(N)s3)C2=O)cc1 | 1.9µM* | nt | nt | 2.5µM* | 1µM* | ?
Cc1cccc2cc3c(N)c(C(=O)N4CCOCC4)sc3nc12 | 3.8µM* | -10% | 11µM* | ? | 0.56µM* | ?
CCN(CC)c1ccc(C(=O)NNC(=O)c2cccn2C)cc1 | ? | nt | nt | ? | 3.5µM* | ?
CCOC(=O)C(C(=O)c1ccccc1)[C@H](CCc1ccccc1)NC(=O)OC (some centres undefined) | nt | 0% | -1% | nt | nt | nt
COc1ccc(CCNC(=O)c2cnc3sc(N4CCC(C)CC4)nn3c2=O)cc1OC | -3% | nt | nt | nt | nt | nt
COc1ccc(Nc2cc(C)c3cc([N+](=O)[O-])ccc3n2)cc1 | 17µM* | nt | nt | -7% | -6% | -2%
COCCCN1C(=O)c2ccc(C(=O)Nc3ccccc3OC)cc2C1=O | -11% | -4% | 20% | -2% | -1% | 3%
CCn1cnc2sc(C(=O)Nc3ccc4c(c3)OCO4)c(C)c2c1=O | 11µM* | -7% | 13µM* | ? | 2.8µM* | 8.9µM*
CC(C)NC(=O)c1sc2ncccc2c1-n1cccc1 | 5% | nt | nt | nt | nt | nt
Cc1cc(C(=O)COC(=O)c2n[nH]c(=O)c3ccccc23)c(C)n1C(C)C | 1.7µM* | nt | nt | 27% | ? | ?
Clc1ccc(CSCc2ccc(Cl)cc2Cl)c(Cl)c1 | nt | -6%[7.66 µM] | -1%[9.22 µM] | nt | nt | nt
CC(=O)c1cccc(NC(=S)NC(=O)c2ccc(C)cc2)c1 | 11µM* | 4% | 11µM* | 3.2µM* | 1.4µM* | ?
S=C(N/N=C/c1ccc2ncccc2c1)Nc1ccccc1 | 4.8µM* | -4% | ? | ? | ? | ?
O=C(COC(=O)c1ccccc1NC(=O)C1CC1)c1ccc2c(c1)OCCO2 | 1.7µM* | 2% | 1% | 22% | ? | -1%
Cc1ccc(-c2c(C)sc(=NC(=O)c3ccco3)n2C)cc1 | 0.95µM* | -10% | ? | 1.6µM* | 2.5µM* | 17%
SMILES | FLuc modulator | Luc counter | SMN2 splice up | NPC1 prom act | Rab9 promoter act | ELG1 genotox
CCOCCCNC(=O)Cn1nc(C)n2c(cc3cc(C)ccc32)c1=O | 4% | nt | 7% | nt | nt | nt
Cc1cc(O)c(-c2cc(C(=O)Nc3cccnc3)[nH]n2)cc1C | 1.9µM* | nt | nt | 0.25µM* | 1µM* | 3.7µM*
COc1ccc(S(=O)(=O)Nc2ccc3c(c2)N(C(C)=O)CCC3)cc1F | -9% | nt | nt | nt | nt | nt
COc1ccc2nc3oc(C(=O)N4CC(C)CC(C)C4)cc3cc2c1 (centres undefined) | 21µM* | nt | nt | -1% | 12% | 3%
O=C(Nc1ccc(Cl)c(S(=O)(=O)N2CCOCC2)c1)c1ccc2c(c1)OCO2 | nt | nt | nt | nt | nt | -12%
CN=c1scc(-c2ccc(Br)cc2)n1C | -17% | -3% | -5% | 1% | -5% | 1%
C/C=C1/C(=O)C[C@@H]2[C@H]3CCC4=CC(=O)CC[C@]4(C)[C@@H]3CC[C@]12C | nt | nt | -47% | nt | nt | nt
c1ccc(-c2csc(-c3ccncc3)n2)cc1 | 15µM* | 1% | 23% | 18% | 24% | 19%
O=C(CSc1ccc(-c2ccccc2)nn1)c1cccs1 | ? | -5% | 18µM* | ? | ? | ?
Cc1ccsc1/C=N/Nc1ccc(F)cc1F | 12µM* | nt | nt | ? | 2.2µM* | ?
Cc1nn(C)cc1/C=N/NC(=O)c1ccco1 | 17µM* | nt | nt | 25% | ? | 13%
CN(C)S(=O)(=O)c1ccc(Nc2ccc(-c3ccc4c(c3)OCCO4)nn2)cc1 | 6.7µM* | -7% | 2% | -5% | 9% | 3%
O=C(NC1=NCCS1)c1cccs1 | -19% | 1% | 28µM* | 4% | 16% | 19%
CCOC(=O)c1ccc(N2C(=O)c3n[nH]c(-c4ccco4)c3C2c2cccc(O)c2)cc1 (centres undefined) | -17% | nt | -28% | nt | nt | nt
CCN(CC)c1ccc2cc(-c3nc(-c4cccs4)no3)c(=O)oc2c1 | 3.8µM* | nt | nt | nt | nt | nt
O=c1cc(N2CCN(c3cccc(Cl)c3)CC2)[nH]c(=O)n1C1CCCCC1 | 0% | 0% | 7.9µM* | 3% | -33% | ?
Cc1ccc(CNC(=O)Nc2ccccc2)c(C)c1 | 2.7µM* | nt | nt | 2.5µM* | 3.2µM* | 18µM*
CCC(=O)c1ccc(OCC(=O)O)cc1 | -4% | 11% | -15% | 1% | 1% | 1%
CCOc1ccc(S(=O)(=O)NCC(c2ccc(N(C)C)cc2)N2CCCC2)cc1 (centres undefined) | -3% | nt | nt | nt | nt | nt
CC(=O)Oc1ccc(/C=C2/SC(=S)N(Cc3ccccc3)C2=O)cc1 | -14% | nt | nt | 1% | -1% | -3%
Cc1ccc(Cn2nc(-c3ccccc3)nc2-c2ccccc2)cc1 | 15µM* | -25% | ? | ? | 3.5µM* | ?
OC(c1ccccc1)c1nc2ccccc2n1Cc1c(F)cccc1Cl (centres undefined) | -2% | nt | 9% | nt | nt | nt
COc1ccc(-c2ccc(SCC(=O)NCc3ccco3)nn2)cc1 | 8.5µM* | -5% | 7% | 21% | ? | ?

Assay outcomes deposited in PubChem by National Center for Advancing Translational Sciences (NCATS).
